Values joined by “and” are separate entries in the source; they are usually repeats but may differ in a detail not shown here. Equal entries are not always repeated. The panel holds about 83,000 compounds, 20% with a hit somewhere; the sample as a whole holds those more often.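 Activity criterion: percent growth below 10, measured after cells in 96-well plates were exposed to a single compound concentration for 48 hours.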 Active and inactive are the calls of the source.
Tests used:
Assay in all cases: NCI-60 one-dose screen, 48 h (100 = growth as untreated, 0 = no growth, -100 = all killed)
Details in all cases: 10 µM unless noted
MOLT-4 leukemia = tested on: MOLT-4 leukemia
SR leukemia = tested on: SR leukemia
RPMI-8226 leukemia = tested on: RPMI-8226 leukemia
OVCAR-8 ovarian = tested on: OVCAR-8 ovarian
OVCAR-5 ovarian = tested on: OVCAR-5 ovarian
OVCAR-4 ovarian = tested on: OVCAR-4 ovarian
SK-OV-3 ovarian = tested on: SK-OV-3 ovarian
IGROV1 ovarian = tested on: IGROV1 ovarian
OVCAR-3 ovarian = tested on: OVCAR-3 ovarian
HS 578T breast = tested on: HS 578T breast
NCI/ADR-RES ovarian = tested on: NCI/ADR-RES ovarian
T-47D breast = tested on: T-47D breast
MDA-MB-435 melanoma = tested on: MDA-MB-435 melanoma
SW-620 colon = tested on: SW-620 colon
MCF7 breast = tested on: MCF7 breast
HCT-116 colon = tested on: HCT-116 colon
HCC-2998 colon = tested on: HCC-2998 colon
KM12 colon = tested on: KM12 colon
BT-549 breast = tested on: BT-549 breast

Measured: growth

O=C(O)CNCP(=O)(O)O
inactive: MOLT-4 leukemia 92.4% | SR leukemia 95.3% | RPMI-8226 leukemia 99.1% | OVCAR-8 ovarian 104% | OVCAR-5 ovarian 120% | OVCAR-4 ovarian 111% | SK-OV-3 ovarian 113% | IGROV1 ovarian 106% | OVCAR-3 ovarian 119% | HS 578T breast 121% | NCI/ADR-RES ovarian 110% | T-47D breast 111% | MDA-MB-435 melanoma 104% | SW-620 colon 110% | MCF7 breast 96.2% | HCT-116 colon 103% | HCC-2998 colon 99.2% | KM12 colon 113%

CNC(=O)Oc1ccc(Cl)cc1SSc1cc(Cl)ccc1OC(=O)NC
inactive: MOLT-4 leukemia 52.9% | SR leukemia 67.7% | RPMI-8226 leukemia 48.1% | OVCAR-8 ovarian 78.8% | OVCAR-5 ovarian 121% | OVCAR-4 ovarian 74.5% | SK-OV-3 ovarian 104% | IGROV1 ovarian 77.4% | HS 578T breast 85.6% | NCI/ADR-RES ovarian 81.2% | T-47D breast 57.2% | BT-549 breast 96.4% | MDA-MB-435 melanoma 75.5% | SW-620 colon 87.2% | MCF7 breast 91.8% | HCT-116 colon 91.2% | HCC-2998 colon 99.8% | KM12 colon 98.5%

O=C1NC(=O)C(=Cc2ccccc2)C(=O)N1
inactive: MOLT-4 leukemia 81.5% and 109% | SR leukemia 89.7% and 107% | RPMI-8226 leukemia 112% and 110% | OVCAR-8 ovarian 104% | OVCAR-5 ovarian 108% | OVCAR-4 ovarian 109% and 112% | SK-OV-3 ovarian 106% and 107% | IGROV1 ovarian 92.5% and 104% | OVCAR-3 ovarian 102% and 111% | HS 578T breast 119% and 103% | NCI/ADR-RES ovarian 100% and 103% | T-47D breast 94.8% and 105% | BT-549 breast 106% and 116% | MDA-MB-435 melanoma 113% and 104% | SW-620 colon 103% and 105% | MCF7 breast 145% and 102% | HCC-2998 colon 99.6% and 117% | KM12 colon 114% and 108%

CC[C@H](C)[C@H](NC(=O)[C@H]1CCCCN1C)C(=O)N(C)[C@H](C[C@@H](OC(C)=O)c1cccc(C(=O)N[C@@H](Cc2ccccc2)C[C@H](C)C(=O)OC)n1)C(C)C
inactive: MOLT-4 leukemia 13.6% | SR leukemia 12.2% | RPMI-8226 leukemia 20% | OVCAR-8 ovarian 12% | OVCAR-5 ovarian 39% | OVCAR-4 ovarian 48.8% | SK-OV-3 ovarian 13.8% | IGROV1 ovarian 29% | HS 578T breast 19.9% | NCI/ADR-RES ovarian 13.4% | T-47D breast 63.6% | SW-620 colon 24.6% | MCF7 breast 12.7%
active: OVCAR-3 ovarian -18.1% | BT-549 breast -22.5% | MDA-MB-435 melanoma -29.2% | KM12 colon 4.26%

CC1(C)N=C(N)N=C(N)N1c1ccc(CCC(=O)Nc2ccc(S(=O)(=O)F)cc2)cc1
inactive: MOLT-4 leukemia 26.1% | SR leukemia 15.7% | RPMI-8226 leukemia 34.4% | OVCAR-8 ovarian 36.7% | OVCAR-5 ovarian 34% | OVCAR-4 ovarian 92.8% | SK-OV-3 ovarian 67.8% | IGROV1 ovarian 25.8% | OVCAR-3 ovarian 96.7% | HS 578T breast 82% | NCI/ADR-RES ovarian 117% | T-47D breast 88.9% | BT-549 breast 58.7% | MDA-MB-435 melanoma 20.8% | SW-620 colon 25.8% | MCF7 breast 24.9% | HCC-2998 colon 42.3% | KM12 colon 13.3%

CCCCCCCCCCCCCCCC[n+]1ccccc1
inactive: NCI/ADR-RES ovarian 41.7% and 69.3%
active: MOLT-4 leukemia -61.5% and -64.2% | SR leukemia -32.3% and -40.4% | RPMI-8226 leukemia -67.1% and -42.5% | OVCAR-8 ovarian -72.2% and -41.8% | OVCAR-5 ovarian -45.6% and -15% | OVCAR-4 ovarian -5.49% and -2.49% | SK-OV-3 ovarian -43% and -22.4% | IGROV1 ovarian -73% and -60.1% | OVCAR-3 ovarian -70.9% and -51% | HS 578T breast -26.3% and -12.5% | T-47D breast 3.84% and -0.991% | BT-549 breast -50.8% and -73.3% | MDA-MB-435 melanoma -82.2% and -80.6% | MCF7 breast -21.9% and -2.32% | HCT-116 colon -65% and -95.5% | HCC-2998 colon -80.8% and -60.6% | KM12 colon -96.2% and -81.6%

COC12CC3(C)C(C4=CC(=O)OC4)CCC3(O)C3CCC4=CC(=O)CCC4(CO1)C32 (stereo not drawn)
inactive: MOLT-4 leukemia 119% | SR leukemia 117% | RPMI-8226 leukemia 118% | OVCAR-8 ovarian 99.9% | OVCAR-5 ovarian 99.5% | OVCAR-4 ovarian 105% | SK-OV-3 ovarian 117% | IGROV1 ovarian 98.6% | OVCAR-3 ovarian 118% | HS 578T breast 103% | NCI/ADR-RES ovarian 113% | T-47D breast 116% | MDA-MB-435 melanoma 106% | SW-620 colon 105% | MCF7 breast 98.1% | KM12 colon 114%

COc1ccc(C(C#N)C(C)=O)cc1 (stereo not drawn)
inactive: MOLT-4 leukemia 99.7% | SR leukemia 98.8% | RPMI-8226 leukemia 101% | OVCAR-8 ovarian 95.5% | OVCAR-5 ovarian 95.3% | OVCAR-4 ovarian 131% | SK-OV-3 ovarian 99% | IGROV1 ovarian 114% | OVCAR-3 ovarian 108% | NCI/ADR-RES ovarian 102% | T-47D breast 104% | BT-549 breast 100% | MDA-MB-435 melanoma 123% | MCF7 breast 102% | KM12 colon 98.5%
